Experimental data published in PubChem BioAssay (Tox21).
Unmarked numbers belong to inactive results. Inconclusive results are not listed. Entries that show only a call come without a potency. Activity calls are given as the source filed them. Unless noted, calls come from the whole dose curve; as a rule, active = well fitted curve in the direction sought with a large enough effect in the repeat runs; inconclusive = weak or mixed curves; inactive = no such curve, though single readings can be large; an effect the other way counts as inactive or inconclusive.

What was measured:
[1] = qHTS assay to test for compound auto fluorescence at 535 nm (green) in HEK293 cells (AID 720680)
[2] = qHTS assay to test for compound auto fluorescence at 460 nm (blue) in HEK293 cell free culture (AID 720681)
Method in brief: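 Test compounds were pinned into cell-free culture medium (DMEM with 10% FBS) and fluorescence was read directly at Ex/Em 405/460 nm. Signals were expressed as fluorescence equivalents of triamterene, with DMSO vehicle as control.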

[3] = qHTS assay to test for compound auto fluorescence at 535 nm (green) in HEK293 cell free culture (AID 720682)
Method in brief: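 Steps: dispense DMEM/10% FBS into empty wells; pin in compound or DMSO; measure fluorescence at 485/535 nm. Values are fluorescein equivalents.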

[4] = qHTS assay to test for compound auto fluorescence at 590 nm (red) in HEK293 cell free culture (AID 720683)
Method in brief: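 Tox21 10K library compounds were pinned into cell-free DMEM with 10% FBS and fluorescence was read at excitation 540 nm. Activity is expressed as Rose Bengal sodium equivalency.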

[5] = qHTS assay to test for compound auto fluorescence at 590 nm (red) in HepG2 cell free culture (AID 720684)
Method in brief: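 Red fluorescence (540 nm excitation, 590 nm emission) was measured after compound transfer into cell-free MEM supplemented with 10% FBS. Values are equivalencies against Rose Bengal sodium.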

[6] = qHTS assay to test for compound auto fluorescence at 460 nm (blue) in HepG2 cell free culture (AID 720685)
Method in brief: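 Compound (23 nL) or DMSO pinned into cell-free MEM with 10% FBS; blue fluorescence read at 405/460 nm excitation/emission, expressed as auto-fluorescence equivalency to triamterene.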

[7] = qHTS assay to test for compound auto fluorescence at 535 nm (green) in HepG2 cell free culture (AID 720686)
[8] = qHTS assay to test for compound auto fluorescence at 460 nm (blue) in HepG2 cells (AID 720687)
Method in brief: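 Cells (2,000/well in MEM with 10% FBS) attached overnight at 37 C, then were exposed to compound or DMSO for 1 hr at 37 C, 5% CO2. Fluorescence read at Ex/Em 405/460 nm, expressed as triamterene-equivalent signal.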

[9] = target: Glucocorticoid receptor (Homo sapiens) (UniProt P04150); assay: qHTS assay to identify small molecule agonists of the glucocorticoid receptor (GR) signaling pathway (AID 720691; active = well fitted activation curve with a large enough effect in the signal ratio in the repeat runs, not every such curve was filed as active; the % refers to the signal ratio)
Method in brief: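 Agonist mode in a HeLa line carrying a GRE-controlled beta-lactamase reporter. Compounds act for 18 h at 37 C before a 2 h room-temperature FRET substrate step and fluorescence reading.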

[10] = qHTS assay to identify small molecule antagonists of the glucocorticoid receptor (GR) signaling pathway - cell viability counter screen (AID 720693); note: nearly all actives have a fitted effect of over 55% in size
[11] = qHTS assay for identifying genotoxic compounds that show differential cytotoxicity against isogenic chicken DT40 cell lines with known DNA damage response pathways - wild type cell line (AID 743012); note: nearly all actives have a fitted effect of over 60% in size; note: potency is the fitted concentration of half-maximal effect
Method in brief: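 Cells (DT40 wild type, 300/well) are treated with DMSO-dissolved compounds after a ~0.5 h pre-incubation and kept 40 h at 37 C/5% CO2. Viability is then measured by CellTiter-Glo luminescence following 30 min at room temperature.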

[12] = qHTS assay for identifying genotoxic compounds that show differential cytotoxicity against isogenic chicken DT40 cell lines with known DNA damage response pathways - Rad54/Ku70 mutant cell line (AID 743015); note: nearly all actives have a fitted effect of over 60% in size; note: potency is the fitted concentration of half-maximal effect
[13] = qHTS assay to identify small molecule antagonists of the androgen receptor (AR) signaling pathway - cell viability counter screen (AID 743033; note: nearly all actives have a fitted effect of over 45% in size)
[14] = qHTS assay to identify small molecule antagonists of the androgen receptor (AR) signaling pathway using the MDA cell line - cell viability counter screen (AID 743041; note: nearly all actives have a fitted effect of over 45% in size)
Method in brief: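 MDA-kb2 AR-luc human breast carcinoma cells (MMTV-luciferase, AR/GR responsive) were treated with compounds plus R1881 agonist for 16 h at 37 °C. Viability was read as CellTiter-Fluor fluorescence in the same wells as the reporter assay.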

[15] = qHTS assay for identifying genotoxic compounds that show differential cytotoxicity against isogenic chicken DT40 cell lines with known DNA damage response pathways - Rev3 mutant cell line (AID 743014); note: nearly all actives have a fitted effect of over 55% in size; note: potency is the fitted concentration of half-maximal effect
[16] = target: Glucocorticoid receptor (Homo sapiens) (UniProt P04150); assay: qHTS assay to identify small molecule antagonists of the glucocorticoid receptor (GR) signaling pathway (AID 720692; active = well fitted inhibition curve with a large enough effect in the signal ratio in the repeat runs, not every such curve was filed as active; the % refers to the signal ratio)
Method in brief: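 Cells plated, rested 4 h at 37 C/5% CO2; compounds in DMSO pin-transferred; dexamethasone added to 5 nM final; 18 h at 37 C; B/G FRET substrate added, 2 h room temperature; fluorescence measured.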

[17] = target: Androgen receptor (Homo sapiens) (UniProt P10275); assay: qHTS assay to identify small molecule antagonists of the androgen receptor (AR) signaling pathway (AID 743035; active = well fitted inhibition curve with a large enough effect in the signal ratio in the repeat runs, not every such curve was filed as active; the % refers to the signal ratio)
Method in brief: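 Antagonism is scored as loss of R1881-driven beta-lactamase reporter expression in HEK293 cells carrying the reporter under a UAS element, after 16 h co-treatment at 37C and a 2 h room-temperature FRET substrate read.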

[18] = target: Androgen receptor (Homo sapiens) (UniProt P10275); assay: qHTS assay to identify small molecule agonists of the androgen receptor (AR) signaling pathway using the MDA cell line (AID 743040; note: nearly all actives have a fitted effect of over 20% in size)
Method in brief: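 MDA-kb2 breast carcinoma cells stably carrying an MMTV-driven luciferase reporter (AR- and GR-responsive) were seeded and held 5 h at 37C, 0% CO2, then exposed to compounds in DMSO for 16 h. Luminescence was read 30 min after ONE-Glo addition.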

[19] = target: Androgen receptor (Homo sapiens) (UniProt P10275); assay: qHTS assay to identify small molecule antagonists of the androgen receptor (AR) signaling pathway using the MDA cell line (AID 743042; note: nearly all actives have a fitted effect of over 55% in size)
Method in brief: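 MDA-kb2 cells (human breast carcinoma, stably carrying an MMTV-luciferase reporter responsive to AR and GR) were plated at 3,000 cells/well and preincubated 5 hr at 37C, then given compound plus R1881 agonist for 16 h. ONE-Glo luminescence was read.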

[20] = target: Androgen receptor (Homo sapiens) (UniProt P10275); assay: qHTS assay to identify small molecule agonists of the androgen receptor (AR) signaling pathway (AID 743036; active = well fitted activation curve with a large enough effect in the signal ratio in the repeat runs, with a control signal flat, not every such curve was filed as active; the % refers to the signal ratio)
Method in brief: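 Reporter line: GeneBLAzer AR-UAS-bla-GripTite (HEK293). Steps: plate cells, 4 h rest, add compounds, 16 h at 37C, add LiveBLAzer B/G substrate, 2 h at RT, read fluorescence.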

Sequence of Glucocorticoid receptor (Homo sapiens) (P04150 whole entry, looked up): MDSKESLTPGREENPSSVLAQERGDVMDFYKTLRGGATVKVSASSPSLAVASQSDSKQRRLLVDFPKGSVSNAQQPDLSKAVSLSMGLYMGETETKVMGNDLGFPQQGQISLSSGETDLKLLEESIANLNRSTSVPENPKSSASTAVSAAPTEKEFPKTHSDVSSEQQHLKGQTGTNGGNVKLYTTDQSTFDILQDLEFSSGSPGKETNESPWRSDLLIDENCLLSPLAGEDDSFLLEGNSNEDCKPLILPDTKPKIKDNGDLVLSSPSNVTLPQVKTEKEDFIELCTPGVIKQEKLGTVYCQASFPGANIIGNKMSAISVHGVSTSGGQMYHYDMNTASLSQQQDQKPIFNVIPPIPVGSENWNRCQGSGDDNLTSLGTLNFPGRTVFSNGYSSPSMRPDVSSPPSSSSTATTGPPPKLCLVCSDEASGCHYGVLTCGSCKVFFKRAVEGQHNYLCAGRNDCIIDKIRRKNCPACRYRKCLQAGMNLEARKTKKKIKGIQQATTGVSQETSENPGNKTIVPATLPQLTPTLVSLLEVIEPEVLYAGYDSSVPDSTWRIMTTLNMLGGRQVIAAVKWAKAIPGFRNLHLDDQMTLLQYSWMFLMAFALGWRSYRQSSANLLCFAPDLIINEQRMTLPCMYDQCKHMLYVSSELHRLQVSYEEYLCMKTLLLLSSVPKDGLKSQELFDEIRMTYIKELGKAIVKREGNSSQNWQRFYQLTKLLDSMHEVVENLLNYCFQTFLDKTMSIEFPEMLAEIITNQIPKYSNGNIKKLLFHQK
Sequence of Androgen receptor (Homo sapiens) (P10275 whole entry, looked up): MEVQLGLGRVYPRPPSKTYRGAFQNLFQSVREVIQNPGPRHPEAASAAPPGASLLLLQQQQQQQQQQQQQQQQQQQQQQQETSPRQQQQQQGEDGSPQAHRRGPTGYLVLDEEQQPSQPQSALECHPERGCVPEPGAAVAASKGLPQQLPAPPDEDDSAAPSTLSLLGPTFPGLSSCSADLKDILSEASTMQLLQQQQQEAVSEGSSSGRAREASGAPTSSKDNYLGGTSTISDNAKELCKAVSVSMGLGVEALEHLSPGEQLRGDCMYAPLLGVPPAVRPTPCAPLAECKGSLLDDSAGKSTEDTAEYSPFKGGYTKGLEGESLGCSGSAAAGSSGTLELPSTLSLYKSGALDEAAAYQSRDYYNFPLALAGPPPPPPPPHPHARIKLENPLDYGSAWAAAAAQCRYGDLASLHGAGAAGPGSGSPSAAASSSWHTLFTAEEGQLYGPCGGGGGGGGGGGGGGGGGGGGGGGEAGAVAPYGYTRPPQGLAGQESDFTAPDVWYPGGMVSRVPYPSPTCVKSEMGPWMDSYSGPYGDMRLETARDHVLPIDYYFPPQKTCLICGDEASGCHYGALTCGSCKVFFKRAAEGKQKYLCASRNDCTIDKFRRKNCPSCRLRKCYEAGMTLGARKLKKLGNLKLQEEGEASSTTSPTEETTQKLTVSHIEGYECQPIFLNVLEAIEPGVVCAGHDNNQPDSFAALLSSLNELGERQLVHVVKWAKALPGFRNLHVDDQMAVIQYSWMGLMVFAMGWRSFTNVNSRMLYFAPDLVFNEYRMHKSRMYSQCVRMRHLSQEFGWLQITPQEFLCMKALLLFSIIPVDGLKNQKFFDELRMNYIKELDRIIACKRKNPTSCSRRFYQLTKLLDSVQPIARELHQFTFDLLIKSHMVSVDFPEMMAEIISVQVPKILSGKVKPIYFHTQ

Row | Structure (SMILES) | outcome [1] | outcome [2] | outcome [3] | outcome [4] | outcome [5] | outcome [6] | outcome [7] | outcome [8] | Potency [9] | outcome [10] | Potency [11] | Potency [12] | outcome [13] | Potency [14] | Potency [15] | outcome [16] | outcome [17] | Potency [18] | outcome [19] | outcome [20]
1 | O=C1OCCO1 | inactive | inactive | inactive | inactive | inactive | inactive | inactive | inactive | inactive | inactive | inactive | inactive | inactive | inactive |  |  |  |  |  | 
2 | CC(C)Cn1cnc2c1c(=O)n(C)c(=O)n2C | inactive | inactive | inactive | inactive | inactive | inactive | inactive | inactive | inactive | inactive | inactive |  | inactive | inactive | inactive |  |  |  |  | 
3 | C=CCN1C[C@H](C(=O)N(CCCN(C)C)C(=O)NCC)C[C@@H]2c3cccc4[nH]cc(c34)C[C@H]21 | inactive | inactive | inactive | inactive | inactive | inactive | inactive | inactive | inactive | inactive |  |  | inactive |  |  | inactive |  |  |  | 
4 | CC(=O)OC1CCCCC1C(C)(C)C (stereo unspecified) | inactive | inactive | inactive | inactive | inactive | inactive | inactive | inactive | inactive | inactive |  |  | inactive | inactive | inactive |  | inactive | inactive | inactive | 
5 | CCOC(CN1CCN(CC(C)C(=O)c2ccccc2)CC1)c1ccccc1 (stereo unspecified) | inactive | inactive | inactive | inactive | inactive | inactive | inactive | inactive | inactive | inactive | 10.6 µM (active) |  | inactive |  | 13.3 µM (active) |  |  |  |  | 
6 | Nc1nc(-c2ccccc2)c(Br)c(=O)[nH]1 | inactive | inactive | inactive | inactive | inactive | inactive | inactive | inactive | inactive | inactive | inactive |  | inactive | inactive |  |  |  | inactive |  | 
7 | CCCC(CC)c1ccccc1 (stereo unspecified) | inactive | inactive | inactive | inactive | inactive | inactive | inactive | inactive | inactive | inactive |  | inactive | inactive | inactive |  | inactive |  |  |  | 
8 | O=C(Cl)c1ccccc1[N+](=O)[O-] | inactive | inactive | inactive | inactive | inactive | inactive | inactive | inactive | inactive |  | inactive |  | inactive | inactive | inactive |  | inactive | inactive | inactive | inactive
9 | COC(=O)CCCCC(=O)O | inactive | inactive | inactive | inactive | inactive | inactive | inactive | inactive | inactive | inactive |  |  | inactive | inactive | inactive | inactive |  |  |  | 
10 | CC(=O)Nc1ccc(OC(=O)c2ccccc2OC(C)=O)cc1 | inactive | inactive | inactive | inactive | inactive | inactive | inactive | inactive | inactive |  | inactive | inactive | inactive | inactive |  |  |  |  |  | 
11 | C=CCSSCCC | inactive | inactive | inactive | inactive | inactive | inactive | inactive | inactive | inactive | inactive |  | inactive | inactive | inactive |  | inactive |  |  |  | 
12 | OCC1(CO)COCOC1 | inactive | inactive | inactive | inactive | inactive | inactive | inactive | inactive | inactive | inactive |  |  | inactive | inactive | inactive |  |  |  |  | 
13 | Cc1ccc(C(=O)O)cc1[N+](=O)[O-] | inactive | inactive | inactive | inactive | inactive | inactive | inactive | inactive |  | inactive | inactive | inactive | inactive | inactive | inactive |  | inactive | inactive | inactive | 
14 | c1ccc2cnccc2c1 | inactive | inactive | inactive | inactive | inactive | inactive | inactive | inactive | inactive | inactive |  | 54.5 µM (active) | inactive | inactive | 30.6 µM (active) | inactive |  |  |  | 
15 | CN(C)C(C)(C)CO | inactive | inactive | inactive | inactive | inactive | inactive | inactive | inactive | inactive | inactive |  | inactive | inactive | inactive | inactive | inactive |  |  |  | 
16 | CCCCCCCCCOC(=O)c1ccccc1C(=O)OCCCCCCCCC | inactive | inactive | inactive | inactive | inactive | inactive | inactive | inactive | inactive |  | inactive | inactive | inactive | inactive | inactive |  |  | inactive | inactive | inactive
17 | Cn1nnc2c(C(N)=O)ncn2c1=O | inactive | inactive | inactive | inactive | inactive | inactive | inactive | inactive |  | inactive | inactive | inactive | inactive | inactive | inactive |  |  |  |  | 
18 | CCO[Si](CC)(OCC)OCC | inactive | inactive | inactive | inactive | inactive | inactive | inactive | inactive |  | inactive |  |  | inactive | inactive | inactive |  | inactive | inactive | inactive | 
